# Screen size: about 48,000 compounds; about 13,000 (27%) showed an effect of 50% or more. The list shows a part of the results.
# Tested on: Wolbachia pipientis
# Experiment: Anti-Wolbachia Cell-Based Screen
# Type: functional
# Parameters: scale not given: in the data most compounds retested in dose-response had high values
# Settings: 5 µM
row,SMILES,Percent Effect [%]
1,CCc1nc(CN2CCOC(CN(C)c3cccnn3)C2)cs1 (stereo not drawn),-6.381
2,O=C(O)C(F)(F)F.O=C(c1ccco1)N1CC2(CCNCC2)c2cc(Cl)ccc21,104.6
3,O=C(c1ccncc1)N1CCC2(CC1)CCN(C(=O)c1cccnc1)C2,102.3
4,CCN1Cc2c(C(=O)NC(C)C)ncn2-c2ccccc2S1(=O)=O,-5.811
5,COc1ccc(N2Cc3n[nH]c(=O)n3C2=O)cc1,-0.5114
6,O=C(c1ccncc1)N1CCCC1C1CCN(Cc2ccccc2)CC1 (stereo not drawn),-37.72
7,Fc1cnc(N2C[C@@H](OCC3CCOCC3)[C@H]3OCCC[C@H]32)nc1.O=C(O)C(F)(F)F,83.11
8,CN(C)c1cc(CNc2cncc(-n3cccn3)n2)ccn1,94.25
9,CC(O)CC(C)(C)CNC(=O)Nc1cnn(-c2ccccc2F)c1 (stereo not drawn),-9.575
10,COc1c(Cl)cc(C(=O)NCCNc2ncccn2)cc1Cl,11.68
11,Cc1cnn(CCNCc2c(C)nn(Cc3ccccc3)c2C)c1,-5.977
12,CCC(=O)N1CCN(C(=O)CCn2cccn2)CC1,5.19
13,CCCN1CC[C@@H]2[C@@H](CO[C@H]2CNC(=O)c2nccn2C)C1.O=C(O)C(F)(F)F,-3.77
14,CCCS(=O)(=O)NCc1cccnc1Oc1ccc(C)nc1,-8.382
15,CCc1nccc(CN2CCC(CNC(=O)[C@H]3CC[C@H](C)CC3)C2)n1 (stereo partly drawn),-6.322
16,CCN(CCC(=O)NC1CC1)Cc1ccc(Cl)s1,-9.828
17,CC1=C[C@@H](CN2CCC(O)CC2)[C@H](C(C)C)C[C@H]1Cc1nnc(C)o1,4.973
18,Cc1nc2cc(=O)[nH]n2c(C)c1CNC(=O)c1cnn(C(C)(C)C)c1,-22.93
19,Cc1csc(C(=O)NCCN2CCC(c3cccs3)CC2)c1,131.4
20,NC(=O)CCC1CCCN(Cc2cnc(N3CCCCC3)nc2)C1 (stereo not drawn),104.2
21,COCCN1CCCn2c(nc(CNC(=O)COC)cc2=O)C1.O=C(O)C(F)(F)F,101.5
22,CCN(CC)C(=O)C1CCC(=O)N(CCc2cccc(F)c2)C1 (stereo not drawn),5.387
23,O=C(O)C(F)(F)F.O=C(O)C(F)(F)F.O=C(c1cccnc1)N1CCn2nnc(COc3cccnc3)c2C1,-17.53
24,CN(C)C(=O)[C@H]1C[C@@H]2CN(CCc3ccccc3)C[C@H]1O2.O=C(O)C(F)(F)F,12.58
25,O=C(C1=CCCC1)N1CC[C@]2(C[C@H](OCc3cccnc3)CO2)C1.O=C(O)C(F)(F)F,-2.821
26,O=C(Nc1cnc(Oc2ccccc2F)nc1)C1CC1,-9.559
27,O=C(Cn1nc(-c2ccc(F)cc2)oc1=O)Nc1ccccc1,-16.04

row,SMILES,Percent Effect [%]
1,CCn1ccnc1CN1CCOC(CNc2cccnn2)C1 (stereo not drawn),10.18
2,CC(C)Oc1cc(N2C[C@H](C3CC3)[C@@H](N)C2)nc(N)n1,12.97
3,CN(C(=O)CSc1ccccn1)C1CCCN(CCc2ccccc2)C1 (stereo not drawn),-2.321
4,O=C(CSC1CCc2ccccc2NC1=O)NCCO (stereo not drawn),-0.2821
5,CCN(CC)C(CNC(=O)CCc1nc(C(C)C)no1)c1ccco1 (stereo not drawn),-1.128
6,NC(=O)Nc1cccc(C(=O)N(Cc2ccc(F)cc2)C2CC2)c1,-11.54
7,CC(C)c1cc(C2CCCN2C(=O)CN2C(=O)OC(C)(C)C2=O)no1 (stereo not drawn),116.9
8,COCCCNC(=O)Cc1cc(-c2ccc3c(c2)OCO3)on1,2.22
9,Cc1ccc(C(=O)Nc2cc(F)ccc2OCC2CCCO2)cn1 (stereo not drawn),-10.64
10,CCN(Cc1ccccc1)C(=O)CCN1C[C@@H](C(=O)O)[C@H](C2CC2)C1,110.3
11,CC(C)Cc1cc(C(=O)NCC2CCCN(c3ccccn3)C2)on1 (stereo not drawn),8.718
12,Cn1cc(C(=O)N2CCO[C@@H]3CN(C4CCC4)C[C@@H]3C2)cn1,99.44
13,CCS(=O)(=O)c1ccccc1N1CCC(NC(=O)NC2CCCC2)CC1,-4.776
14,Cl.O=C(Nc1ccccc1F)C1=NOC2(CCNCC2)C1,2.616
15,COC(=O)CCN(C)C(=O)c1ccc(-c2cscn2)cc1,-8.458
16,CCC(C)(C)n1nnnc1C(c1cccs1)N1CCc2ccccc21 (stereo not drawn),114.5
17,O=C(CSc1ccccn1)N1C[C@H]2CC[C@@H]1CN(Cc1cscn1)C2,3.579
18,CC(C)N(C)[C@@H]1CCN(S(C)(=O)=O)[C@H]1Cc1ccccc1,103.5
19,CCOCC1CN(C(=O)N(C)C)Cc2nn(C)cc21 (stereo not drawn),-8.201
20,COc1ccc(OC)c(CCNC(=O)CCC2CCCO2)c1 (stereo not drawn),18.05
21,NC(=O)c1ccc(CNC2CCCSC2)cc1 (stereo not drawn),-4.812
22,COCCN1CCCC12CCCN(c1nncs1)C2 (stereo not drawn),14.36
23,CN1CCOC(C(=O)Nc2ccc3[nH]nnc3c2)C1 (stereo not drawn),3.877
24,CNC(=O)C1CN(C)CCN(C(=O)CCn2nnc3ccccc32)C1 (stereo not drawn),120.6
25,Cc1nc(CN2CCC3(CCN(c4ncc(F)cn4)C3)C2=O)cs1.O=C(O)C(F)(F)F (stereo not drawn),-4.043
26,CSCCC(=O)N1CCC(c2nnc(CN(C)CCO)n2C)CC1,26.9

# — ChEMBL document CHEMBL3988442, “University of Dundee, Small-Polar-MMV Screening Library” (2021)
